Consider 40 molecules from publication PMC8159961, “Exploring protein hotspots by optimized fragment pharmacophores” (Nature Communications, 2021).

Structures are written as SMILES. Unmarked numbers belong to inactive results. The rule behind the calls is not given here.

histone methyltransferase SET domain containing 2 (SETD2), sequence (Q9BYW2 whole entry, looked up, the tested form may be a part): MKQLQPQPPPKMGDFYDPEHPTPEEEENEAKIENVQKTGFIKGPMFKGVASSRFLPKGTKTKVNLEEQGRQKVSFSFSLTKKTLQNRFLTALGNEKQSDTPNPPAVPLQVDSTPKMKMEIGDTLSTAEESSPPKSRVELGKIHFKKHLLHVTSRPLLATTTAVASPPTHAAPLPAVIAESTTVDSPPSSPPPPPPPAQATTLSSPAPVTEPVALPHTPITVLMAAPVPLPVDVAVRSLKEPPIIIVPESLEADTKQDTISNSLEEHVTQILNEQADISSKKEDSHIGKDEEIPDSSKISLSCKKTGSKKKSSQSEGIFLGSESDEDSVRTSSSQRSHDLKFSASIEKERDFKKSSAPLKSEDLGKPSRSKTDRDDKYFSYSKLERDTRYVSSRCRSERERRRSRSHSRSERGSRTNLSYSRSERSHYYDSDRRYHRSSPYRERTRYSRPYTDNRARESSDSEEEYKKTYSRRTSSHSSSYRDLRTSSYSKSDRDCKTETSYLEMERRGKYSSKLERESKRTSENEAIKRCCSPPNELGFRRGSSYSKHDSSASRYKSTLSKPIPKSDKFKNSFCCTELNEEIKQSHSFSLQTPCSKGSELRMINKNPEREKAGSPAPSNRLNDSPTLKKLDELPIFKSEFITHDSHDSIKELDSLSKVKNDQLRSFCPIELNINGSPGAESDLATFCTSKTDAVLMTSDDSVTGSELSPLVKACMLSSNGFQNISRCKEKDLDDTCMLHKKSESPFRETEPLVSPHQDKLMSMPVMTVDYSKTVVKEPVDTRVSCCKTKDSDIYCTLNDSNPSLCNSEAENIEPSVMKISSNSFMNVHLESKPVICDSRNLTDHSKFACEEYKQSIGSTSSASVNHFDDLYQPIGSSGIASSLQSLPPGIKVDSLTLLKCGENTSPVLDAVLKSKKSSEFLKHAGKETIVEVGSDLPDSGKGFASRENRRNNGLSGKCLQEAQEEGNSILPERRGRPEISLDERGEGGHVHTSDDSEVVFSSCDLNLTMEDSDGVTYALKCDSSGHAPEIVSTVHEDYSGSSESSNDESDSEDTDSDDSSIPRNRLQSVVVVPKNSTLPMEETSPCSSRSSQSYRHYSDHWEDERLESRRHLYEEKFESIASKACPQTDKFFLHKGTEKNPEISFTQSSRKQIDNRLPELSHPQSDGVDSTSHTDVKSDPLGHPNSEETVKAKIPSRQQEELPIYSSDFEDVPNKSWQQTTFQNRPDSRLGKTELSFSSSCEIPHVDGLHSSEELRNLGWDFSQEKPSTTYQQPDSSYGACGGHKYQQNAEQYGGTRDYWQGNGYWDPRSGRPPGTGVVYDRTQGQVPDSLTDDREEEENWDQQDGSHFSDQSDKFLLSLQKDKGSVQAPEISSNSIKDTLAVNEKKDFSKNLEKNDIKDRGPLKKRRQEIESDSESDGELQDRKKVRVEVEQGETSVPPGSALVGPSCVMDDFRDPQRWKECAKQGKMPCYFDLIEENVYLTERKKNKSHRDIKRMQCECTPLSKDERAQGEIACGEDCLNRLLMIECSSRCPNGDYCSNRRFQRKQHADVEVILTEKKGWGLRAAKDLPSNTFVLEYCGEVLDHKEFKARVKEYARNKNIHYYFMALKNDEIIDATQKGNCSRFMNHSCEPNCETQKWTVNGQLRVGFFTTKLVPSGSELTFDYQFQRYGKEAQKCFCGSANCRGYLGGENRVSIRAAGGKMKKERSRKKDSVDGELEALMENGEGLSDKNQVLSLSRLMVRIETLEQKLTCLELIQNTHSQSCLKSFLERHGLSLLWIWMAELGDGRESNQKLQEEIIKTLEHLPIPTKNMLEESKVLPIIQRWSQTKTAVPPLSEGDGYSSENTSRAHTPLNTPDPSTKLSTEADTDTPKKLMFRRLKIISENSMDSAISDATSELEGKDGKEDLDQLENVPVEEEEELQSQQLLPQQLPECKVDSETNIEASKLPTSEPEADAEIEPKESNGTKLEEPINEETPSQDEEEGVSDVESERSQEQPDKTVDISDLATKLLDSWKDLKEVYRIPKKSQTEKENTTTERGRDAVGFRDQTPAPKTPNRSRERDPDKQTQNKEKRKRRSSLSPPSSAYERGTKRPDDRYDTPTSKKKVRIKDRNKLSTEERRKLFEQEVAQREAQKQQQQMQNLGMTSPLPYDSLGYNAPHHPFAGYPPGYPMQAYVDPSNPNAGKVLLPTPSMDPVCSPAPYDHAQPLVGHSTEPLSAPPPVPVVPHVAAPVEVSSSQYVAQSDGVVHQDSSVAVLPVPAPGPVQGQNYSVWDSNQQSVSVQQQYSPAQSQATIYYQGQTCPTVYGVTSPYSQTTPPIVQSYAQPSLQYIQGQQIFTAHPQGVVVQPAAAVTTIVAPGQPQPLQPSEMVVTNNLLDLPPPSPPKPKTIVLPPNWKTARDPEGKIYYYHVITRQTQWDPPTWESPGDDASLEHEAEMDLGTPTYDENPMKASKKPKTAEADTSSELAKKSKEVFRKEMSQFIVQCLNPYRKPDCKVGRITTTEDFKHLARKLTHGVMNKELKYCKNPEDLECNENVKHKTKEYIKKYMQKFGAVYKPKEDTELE

The target in this assay is histone methyltransferase SET domain containing 2 (SETD2) (Homo sapiens, UniProt Q9BYW2). Nature of the assay: primary screen, binary call; higher = more effect of the substance. How it is done:
The Chemiluminescence assay evaluates SETD2 specific tri -methylation activity towards histone H3K36. The kit consist s of recombinant SETD2, S-adenosylmethionine and a specific H3K36me3 antibody and was performed according to the manufacturer’s protocol (Catalo g- No. 52060, https://bpsbioscience.com/setd2 -chemiluminescent-assay-kit-52060). Values were blank corrected and normalized . Enzymatic activities were calculated relative to the positive control of the kit (full enzymatic activity) and to the known SET doma in inhibitor Sinefungin28 used as negative control (complete enzymatic activity inhibition). Compounds used were diluted in DMSO.
Take `CS(=O)(=O)c1ccc(N2CCNCC2)cc1`: the SETD2 is 0.

With `N#Cc1ccc(C(=O)N2CCOCC2)cc1`, the SETD2 was 0. `O=C1CCC(=O)N(c2ccccc2)N1`: the SETD2 was 0. With `CCn1cnc2ccccc21`, the SETD2 was 0.

`CN(C)c1cc(CN)ccn1`: the SETD2 is 0. Under `O=C1NC(=O)C2(CCc3ccccc32)N1` (stereo not shown) stands 0; under `O=C(c1ccccc1)N1CCC(CO)CC1`, 0; under `O=C(CN1CCCC1)c1ccccc1Cl`, 0. The result for `NC(c1ccccc1)c1ccccc1` reads 0.

With `NC1CCc2ccccc21` (stereo not shown), the SETD2 is 0.

Turning to `c1ccc2oc(C3CCCNC3)nc2c1` (stereo not shown), the SETD2 is 0. The result for `O=C1NC2(CCCC2)Nc2ccccc21` reads 0; that for `c1ccc(Nc2nncs2)cc1`, 0; that for `FC1(F)CNCC(F)(F)O1`, 0. For `CC1(C)OC(=O)c2cc(Br)c(O)cc2O1`, the SETD2 was 0. On to `Cc1nccn1Cc1cccc(C#N)c1`, for which the SETD2 was 0. In the case of `Fc1ccc(CC2CCCNC2)cc1` (stereo not shown), the SETD2 is 0. On to `O=C(Nc1ccccc1)C1CC1`, for which the SETD2 was 0. Regarding `CN1CC(=O)NC1=O`, the SETD2 was 0. Take `O=C1CCN(c2ccccn2)CC1`: the SETD2 was 0. As for `Oc1ccc(C2CCNCC2)cc1`, the SETD2 was 0.

As to `COc1ccccc1CC1CCNCC1.Cl`, the SETD2 was 0.

With `NCC1(c2ccccc2)CCOCC1`, the SETD2 is 0. Take `C1=C[C@H]2O[C@@H]1c1ccccc12`: the SETD2 was 0.

Consider `O=C(NC1CC1)c1ccccc1O`, for which the SETD2 was 0. On to `O=C(c1ccncc1)N1CCNCC1`, for which the SETD2 is 0. Under `CCCN1C(=O)CC(=O)NC1=S` stands 0. The result for `CC1CCc2sc(C(=O)O)cc2C1` (stereo not shown) reads 1 (active); that for `COc1ccc(CN2CCNCC2)cc1F`, 0. The result for `Nc1ccc(SC(F)F)cc1` reads 0; that for `Oc1ccccc1N1CCCCC1`, 0; that for `c1ccc(-c2ccncc2)cc1`, 0. Consider `CS(=O)(=O)c1ccc(OC(F)(F)F)cc1`, for which the SETD2 is 0. Under `COc1ccccc1N1CCNCC1` stands 0; under `c1cnc2c(c1)NCCC2`, 0; under `O=c1[nH]ncc2c1oc1ccccc12`, 0.

Consider `O=C(O)c1ccc(CN2CCOCC2)cc1`, for which the SETD2 is 0. Under `COC(=O)c1c(C)nc(C2CC2)[nH]c1=O` stands 0; under `c1ccc2sc(N3CCNCC3)nc2c1`, 0; under `N#Cc1ccc2ncsc2c1`, 0.
